# Data taken from PubChem BioAssay (NCI).
# About 83,000 compounds went through this panel and 20% of them were active in at least one assay; those are over-represented in the sample as a whole.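 48-hour exposure, single concentration, 96-well plates; percent growth endpoint where 0 means no net growth. Active: below 10.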 The source made the active and inactive calls.
# System: MDA-MB-435 melanoma
# Assay: NCI-60 one-dose screen, 48 h (100 = growth as untreated, 0 = no growth, -100 = all killed)
# Conditions: 10 µM unless noted
row,SMILES,growth
1,Cc1sc2nc(NCCN)[nH]c(=O)c2c1C,84.9% (inactive)
2,C#CCOc1cccc(Nc2ncnc3cc(NC(=O)CCl)ccc23)c1,-75.2% (active)
3,COc1cc(-c2ccc(-c3ccc(C(=N)N)cc3)s2)cc(OC)c1OC,40.4% (inactive)

# System: SW-620 colon
# Assay: as above
# Conditions: 10 µM unless noted
row,SMILES,growth
1,COC(=O)c1c(C)nc(C)c2c1C(=O)C=C(NCc1ccccc1)C2=O,106% (inactive)
2,COc1ccc2[nH]cc(-c3nonc3-c3c[nH]c4ccc(Br)cc34)c2c1,59.5% (inactive)
3,C=C(C)[C@@H]1CC[C@]2(COC3CCCCO3)CC[C@]3(C)[C@H](CC[C@@H]4[C@@]5(C)C=C(C=O)C(=O)C(C)(C)[C@@H]5CC[C@]43C)[C@@H]12 (stereo partly drawn),-37.8% (active)
4,CCOc1ncc([N+](=O)[O-])c(OCC)n1,111% (inactive)
5,c1ccc(-c2c(-c3ccccc3)[n+](Cc3ccc4ccccc4c3)cn2Cc2ccc3ccccc3c2)cc1,-79.8% (active)
6,Cn1cc(-c2csc(-c3cn(CCCN4CCOCC4)c4ccc(F)cc34)n2)c2cccnc21,61% (inactive)
7,Cc1cn(C)cn1,108% (inactive)
8,COC(=O)c1sccc1-c1cc(O)c(C(=O)Nc2ccccc2)s1,109% (inactive)
9,CCCCCc1ccc(S(=O)(=O)Nc2ccc3nc(N)oc3c2)cc1,76.8% (inactive)
10,COc1ccc2c(O)c(/C=C3\N=Nc4ncccc43)oc2c1C[C@@H]1CCNC[C@H]1F,-6.3% (active)
11,CCN(CC)CCCC(Cc1ccccc1)Nc1c2ccc(Cl)cc2nc2ccc(OC)cc12 (stereo not drawn),13.2% (inactive)
12,CNCC[C@H](Oc1cccc2ccccc12)c1cccs1,106% (inactive)
13,CCOC(=O)c1cnn(CC(C)O)c1NC(=O)NCc1cccc(F)c1 (stereo not drawn),102% (inactive)
14,N#Cc1ccc(/C=C/c2cn(-c3ccccc3)nc2-c2cccc([N+](=O)[O-])c2)cc1,57.1% (inactive)
15,O=C(/C=C/c1ccco1)Nc1ncc(Cc2cc(Cl)ccc2Cl)s1,20.6% (inactive)
16,CCOC(=O)c1nnn(Cc2cc(=O)oc3ccc(O)cc23)c1C,98.2% (inactive)
17,CC1(C)CC[C@]23CC[C@]4(C)[C@H](CC[C@@H]5[C@@]6(C)C/C(=C/O)C(=O)C(C)(C)[C@@H]6CC[C@]54C)[C@H]2[C@H]1OC3,103% (inactive)
18,COC(=O)c1nc(-c2ccccc2)oc1S(=O)(=O)N1CCCC(C)C1 (stereo not drawn),35.4% (inactive)

row,SMILES,growth
1,Cc1ccc2c(/C=C/C(=O)c3cc(CN4CCOCC4)c(O)c4nc(C)ccc34)cc(CN3CCOCC3)c(O)c2n1,1.06% (active)
2,CCN1C(=O)N(CC)C2C1NN=c1s/c(=C\c3ccc(OC)cc3)c(=O)n12 (stereo not drawn),22.8% (inactive)
3,COc1ccc(C/C(C)=C(\c2ccc(Cl)cc2)c2ccc(OCCN3CCCC3)cc2)cc1,75.2% (inactive)
4,CCN(CC)CCOc1ccc(Nc2ncc3cc(-c4c(Cl)cccc4Cl)c(=O)n(CCOC)c3n2)cc1,7.96% (active)
5,O=C(O)c1cn(C2CC2)c2cc(N3CCN(C(=O)N4CCOCC4)CC3)c(F)cc2c1=O,112% (inactive)
6,Clc1ccc(-c2nc(C(Cl)Cl)nc3cc(-c4ccccc4)nn23)cc1,-5.43% (active)
7,c1cc(OCCN2CCCCCC2)ccc1CNc1ccc2nc(CCC3CCCCC3)[nH]c2c1,28.8% (inactive)
8,CN(C)CCCC1(c2ccc(F)cc2)OCc2cc(-c3csc4ccccc34)ccc21 (stereo not drawn),-82.4% (active)
9,C(=C(\C1=NCCN1)n1ccc2ccccc21)/c1ccccc1,89.8% (inactive)
10,COc1ccc(C/C(C)=C(\c2ccc(Cl)cc2)c2ccc(OCCCN(C)C)cc2)cc1,60.8% (inactive)
11,Cc1ccc(S(=O)(=O)c2nc(-c3ccccc3)oc2SCC(N)=O)cc1,104% (inactive)
12,CCCCn1c(NC(C)=O)c(S(=O)(=O)c2ccccc2)c2nc3ccccc3nc21,109% (inactive)
13,Cc1ccc(Cc2cnc(NC(=O)/C=C/c3ccc(C)o3)s2)cc1,22.7% (inactive)
14,CCN(CC)CCOc1ccc(C(=O)/C=C\c2ccc(Cl)cc2Cl)cc1,-55.1% (active)
15,O=C(/C=C/C12c3ccccc3C(c3ccccc31)C1C(=O)NC(=O)C12)c1ccco1 (stereo not drawn),27.4% (inactive)
16,CCOC(=O)C1=C(CC(O)c2ccc(OC)cc2OC)NC(=O)NC1c1ccccc1 (stereo not drawn),115% (inactive)
17,COc1ccc2c(c1)CC[C@@H]1[C@@H]2CC[C@]2(C)c3c(cc(C#N)c4c3sc3ccccc34)C[C@@H]12,99.5% (inactive)
